# Assays:
# [1] = biological target: T1, Ephrin type-B receptor 1 (Homo sapiens) (UniProt P54762); conditions: at 10 µM
# T1 sequence (whole entry): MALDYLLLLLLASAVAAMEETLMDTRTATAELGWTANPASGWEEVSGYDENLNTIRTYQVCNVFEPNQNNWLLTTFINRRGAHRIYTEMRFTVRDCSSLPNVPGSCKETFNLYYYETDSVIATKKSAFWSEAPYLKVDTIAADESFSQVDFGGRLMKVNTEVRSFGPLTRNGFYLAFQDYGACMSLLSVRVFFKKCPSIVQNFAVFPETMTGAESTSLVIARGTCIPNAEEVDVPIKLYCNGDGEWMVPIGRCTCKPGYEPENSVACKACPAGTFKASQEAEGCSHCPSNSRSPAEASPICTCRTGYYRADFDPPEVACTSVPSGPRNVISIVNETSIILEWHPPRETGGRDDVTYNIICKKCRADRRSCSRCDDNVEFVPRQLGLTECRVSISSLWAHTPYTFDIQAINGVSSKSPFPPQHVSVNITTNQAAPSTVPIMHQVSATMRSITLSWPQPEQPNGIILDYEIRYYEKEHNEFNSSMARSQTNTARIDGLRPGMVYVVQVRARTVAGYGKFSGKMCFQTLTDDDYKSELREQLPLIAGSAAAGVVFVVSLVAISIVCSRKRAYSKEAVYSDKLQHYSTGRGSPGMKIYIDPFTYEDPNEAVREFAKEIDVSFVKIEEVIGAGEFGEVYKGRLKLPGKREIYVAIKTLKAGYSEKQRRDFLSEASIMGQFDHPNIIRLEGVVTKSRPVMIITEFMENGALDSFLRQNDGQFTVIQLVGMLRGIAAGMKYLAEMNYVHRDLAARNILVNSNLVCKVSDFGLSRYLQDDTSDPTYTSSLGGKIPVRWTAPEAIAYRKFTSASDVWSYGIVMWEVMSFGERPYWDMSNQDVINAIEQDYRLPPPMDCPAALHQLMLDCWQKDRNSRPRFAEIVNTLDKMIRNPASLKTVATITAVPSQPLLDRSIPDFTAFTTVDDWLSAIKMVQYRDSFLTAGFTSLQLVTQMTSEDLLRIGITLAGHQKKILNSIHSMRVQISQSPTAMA
# [2] = biological target: T2, Ephrin type-B receptor 2 (Homo sapiens) (UniProt P29323); conditions: at 1 µM
# T2 sequence (whole entry): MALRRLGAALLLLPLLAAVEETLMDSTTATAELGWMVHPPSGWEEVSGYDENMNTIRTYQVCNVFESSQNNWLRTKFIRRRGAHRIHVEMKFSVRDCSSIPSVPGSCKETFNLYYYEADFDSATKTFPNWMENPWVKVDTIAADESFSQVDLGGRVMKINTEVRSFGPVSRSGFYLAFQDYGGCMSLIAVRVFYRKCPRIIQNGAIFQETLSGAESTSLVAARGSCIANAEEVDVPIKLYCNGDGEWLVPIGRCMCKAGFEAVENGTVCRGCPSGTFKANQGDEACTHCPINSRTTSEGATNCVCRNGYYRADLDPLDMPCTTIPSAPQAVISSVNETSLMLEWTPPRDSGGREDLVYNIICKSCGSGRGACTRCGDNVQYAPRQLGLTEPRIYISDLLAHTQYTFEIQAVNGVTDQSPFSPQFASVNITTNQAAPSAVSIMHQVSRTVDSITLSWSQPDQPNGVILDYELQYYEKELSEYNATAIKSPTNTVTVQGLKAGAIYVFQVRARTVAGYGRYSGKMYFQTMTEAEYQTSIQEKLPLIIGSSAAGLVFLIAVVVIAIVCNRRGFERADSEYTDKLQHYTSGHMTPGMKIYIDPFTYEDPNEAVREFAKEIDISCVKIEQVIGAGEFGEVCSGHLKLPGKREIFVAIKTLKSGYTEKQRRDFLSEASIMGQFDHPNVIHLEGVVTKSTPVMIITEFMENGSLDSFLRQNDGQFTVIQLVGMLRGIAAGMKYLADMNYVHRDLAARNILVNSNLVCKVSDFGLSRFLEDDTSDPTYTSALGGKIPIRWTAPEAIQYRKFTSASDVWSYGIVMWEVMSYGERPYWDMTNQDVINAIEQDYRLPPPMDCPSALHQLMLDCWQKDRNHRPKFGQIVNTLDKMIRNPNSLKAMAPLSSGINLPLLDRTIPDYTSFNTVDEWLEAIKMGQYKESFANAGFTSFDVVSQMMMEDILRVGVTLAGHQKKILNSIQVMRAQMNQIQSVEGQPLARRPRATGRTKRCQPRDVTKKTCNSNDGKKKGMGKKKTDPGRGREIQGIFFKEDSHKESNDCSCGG
# [3] = biological target: T2, Ephrin type-B receptor 2 (Homo sapiens); conditions: at 10 µM
# [4] = biological target: T3, Ephrin type-B receptor 3 (Homo sapiens) (UniProt P54753); conditions: at 1 µM
# T3 sequence (whole entry): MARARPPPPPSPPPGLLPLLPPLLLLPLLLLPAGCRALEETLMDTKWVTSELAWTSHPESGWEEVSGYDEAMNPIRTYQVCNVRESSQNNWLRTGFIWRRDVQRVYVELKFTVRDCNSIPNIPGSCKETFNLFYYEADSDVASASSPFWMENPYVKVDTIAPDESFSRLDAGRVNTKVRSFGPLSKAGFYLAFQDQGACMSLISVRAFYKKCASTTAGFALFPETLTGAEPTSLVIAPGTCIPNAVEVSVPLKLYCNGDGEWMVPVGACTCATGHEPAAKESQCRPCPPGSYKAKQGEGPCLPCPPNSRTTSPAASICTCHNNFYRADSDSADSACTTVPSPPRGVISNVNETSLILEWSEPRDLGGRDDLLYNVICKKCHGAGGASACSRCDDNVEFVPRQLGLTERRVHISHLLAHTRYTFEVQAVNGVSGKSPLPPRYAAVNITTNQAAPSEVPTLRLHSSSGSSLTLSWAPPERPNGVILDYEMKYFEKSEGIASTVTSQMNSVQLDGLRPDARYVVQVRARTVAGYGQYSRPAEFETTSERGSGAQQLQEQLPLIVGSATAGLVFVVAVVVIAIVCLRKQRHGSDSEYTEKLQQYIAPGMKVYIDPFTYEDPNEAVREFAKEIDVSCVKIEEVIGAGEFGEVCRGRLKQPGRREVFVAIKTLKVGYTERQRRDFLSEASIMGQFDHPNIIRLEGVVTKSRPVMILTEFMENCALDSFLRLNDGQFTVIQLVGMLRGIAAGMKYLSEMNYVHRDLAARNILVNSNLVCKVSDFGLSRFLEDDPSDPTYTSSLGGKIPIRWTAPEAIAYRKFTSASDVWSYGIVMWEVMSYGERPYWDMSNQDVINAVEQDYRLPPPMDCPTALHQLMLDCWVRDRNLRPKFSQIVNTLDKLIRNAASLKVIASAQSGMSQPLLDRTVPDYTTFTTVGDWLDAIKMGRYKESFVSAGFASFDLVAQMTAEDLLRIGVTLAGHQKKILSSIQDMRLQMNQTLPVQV
# [5] = biological target: T3, Ephrin type-B receptor 3 (Homo sapiens); conditions: at 10 µM
# [6] = biological target: T4, Ephrin type-B receptor 4 (Homo sapiens) (UniProt P54760); conditions: at 1 µM
# T4 sequence (whole entry): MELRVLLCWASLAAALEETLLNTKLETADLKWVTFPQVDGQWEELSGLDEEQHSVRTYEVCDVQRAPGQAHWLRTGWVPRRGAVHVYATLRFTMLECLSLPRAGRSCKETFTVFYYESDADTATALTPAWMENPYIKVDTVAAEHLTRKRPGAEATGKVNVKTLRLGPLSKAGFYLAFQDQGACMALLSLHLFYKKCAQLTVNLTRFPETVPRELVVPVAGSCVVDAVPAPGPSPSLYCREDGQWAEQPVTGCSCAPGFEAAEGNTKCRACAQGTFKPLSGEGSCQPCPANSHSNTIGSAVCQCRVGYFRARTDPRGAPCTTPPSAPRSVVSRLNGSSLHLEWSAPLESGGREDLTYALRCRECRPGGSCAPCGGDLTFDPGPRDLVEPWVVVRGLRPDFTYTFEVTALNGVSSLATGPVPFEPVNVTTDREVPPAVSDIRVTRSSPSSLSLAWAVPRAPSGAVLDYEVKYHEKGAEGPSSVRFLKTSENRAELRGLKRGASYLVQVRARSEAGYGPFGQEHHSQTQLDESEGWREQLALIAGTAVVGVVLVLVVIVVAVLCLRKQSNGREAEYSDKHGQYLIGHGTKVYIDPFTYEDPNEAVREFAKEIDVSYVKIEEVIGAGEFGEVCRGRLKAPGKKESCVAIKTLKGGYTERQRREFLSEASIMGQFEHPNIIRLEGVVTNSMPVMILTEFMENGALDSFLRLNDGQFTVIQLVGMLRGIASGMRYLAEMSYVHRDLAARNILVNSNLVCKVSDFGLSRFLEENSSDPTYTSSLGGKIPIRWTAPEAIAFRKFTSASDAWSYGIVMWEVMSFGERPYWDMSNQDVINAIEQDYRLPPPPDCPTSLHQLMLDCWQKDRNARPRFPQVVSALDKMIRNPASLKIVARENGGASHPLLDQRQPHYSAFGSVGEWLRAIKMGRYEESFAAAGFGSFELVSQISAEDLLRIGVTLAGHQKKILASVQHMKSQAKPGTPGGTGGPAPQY
# [7] = biological target: T4, Ephrin type-B receptor 4 (Homo sapiens); conditions: at 10 µM
# [8] = biological target: Receptor tyrosine-protein kinase erbB-4 (Homo sapiens) (UniProt Q15303); conditions: at 1 µM
# Chain of Receptor tyrosine-protein kinase erbB-4 (Homo sapiens) (Q15303 whole entry): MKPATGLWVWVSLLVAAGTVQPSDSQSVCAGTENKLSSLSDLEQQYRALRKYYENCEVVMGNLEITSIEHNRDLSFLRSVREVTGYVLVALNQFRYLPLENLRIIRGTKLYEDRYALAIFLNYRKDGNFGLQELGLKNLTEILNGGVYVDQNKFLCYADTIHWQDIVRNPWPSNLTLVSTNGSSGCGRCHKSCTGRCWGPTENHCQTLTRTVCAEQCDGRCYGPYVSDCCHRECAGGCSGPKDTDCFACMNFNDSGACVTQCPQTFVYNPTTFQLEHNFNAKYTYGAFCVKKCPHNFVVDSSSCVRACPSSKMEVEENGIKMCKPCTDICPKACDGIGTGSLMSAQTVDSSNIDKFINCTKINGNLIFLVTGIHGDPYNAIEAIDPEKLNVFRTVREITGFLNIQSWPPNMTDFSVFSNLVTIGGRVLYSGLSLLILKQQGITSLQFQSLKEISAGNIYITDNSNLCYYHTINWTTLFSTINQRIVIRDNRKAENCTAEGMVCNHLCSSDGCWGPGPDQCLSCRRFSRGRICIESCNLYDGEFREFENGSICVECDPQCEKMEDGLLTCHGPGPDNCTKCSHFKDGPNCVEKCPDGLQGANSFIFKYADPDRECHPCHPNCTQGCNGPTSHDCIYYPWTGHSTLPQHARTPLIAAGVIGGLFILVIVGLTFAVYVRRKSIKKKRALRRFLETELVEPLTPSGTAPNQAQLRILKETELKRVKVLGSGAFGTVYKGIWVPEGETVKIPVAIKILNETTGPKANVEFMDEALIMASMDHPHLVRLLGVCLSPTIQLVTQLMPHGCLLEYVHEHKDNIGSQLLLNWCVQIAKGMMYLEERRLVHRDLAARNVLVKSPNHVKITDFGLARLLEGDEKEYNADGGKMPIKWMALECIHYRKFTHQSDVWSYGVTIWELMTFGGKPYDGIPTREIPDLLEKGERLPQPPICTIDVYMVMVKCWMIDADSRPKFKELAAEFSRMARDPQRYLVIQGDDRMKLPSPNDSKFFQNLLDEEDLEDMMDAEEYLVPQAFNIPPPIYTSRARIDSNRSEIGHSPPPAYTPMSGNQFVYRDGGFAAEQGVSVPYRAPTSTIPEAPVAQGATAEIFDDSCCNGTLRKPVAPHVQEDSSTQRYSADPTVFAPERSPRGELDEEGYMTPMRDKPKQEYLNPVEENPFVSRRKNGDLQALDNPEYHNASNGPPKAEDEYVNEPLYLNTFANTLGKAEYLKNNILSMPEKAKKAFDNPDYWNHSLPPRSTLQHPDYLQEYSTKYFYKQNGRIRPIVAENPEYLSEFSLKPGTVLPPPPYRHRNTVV
# [9] = biological target: Receptor tyrosine-protein kinase erbB-4 (Homo sapiens) (UniProt Q15303); conditions: at 10 µM
# [10] = biological target: Focal adhesion kinase 1 (Homo sapiens) (UniProt Q05397); conditions: at 1 µM
# Chain of Focal adhesion kinase 1 (Homo sapiens) (Q05397 2-1052 limits assumed): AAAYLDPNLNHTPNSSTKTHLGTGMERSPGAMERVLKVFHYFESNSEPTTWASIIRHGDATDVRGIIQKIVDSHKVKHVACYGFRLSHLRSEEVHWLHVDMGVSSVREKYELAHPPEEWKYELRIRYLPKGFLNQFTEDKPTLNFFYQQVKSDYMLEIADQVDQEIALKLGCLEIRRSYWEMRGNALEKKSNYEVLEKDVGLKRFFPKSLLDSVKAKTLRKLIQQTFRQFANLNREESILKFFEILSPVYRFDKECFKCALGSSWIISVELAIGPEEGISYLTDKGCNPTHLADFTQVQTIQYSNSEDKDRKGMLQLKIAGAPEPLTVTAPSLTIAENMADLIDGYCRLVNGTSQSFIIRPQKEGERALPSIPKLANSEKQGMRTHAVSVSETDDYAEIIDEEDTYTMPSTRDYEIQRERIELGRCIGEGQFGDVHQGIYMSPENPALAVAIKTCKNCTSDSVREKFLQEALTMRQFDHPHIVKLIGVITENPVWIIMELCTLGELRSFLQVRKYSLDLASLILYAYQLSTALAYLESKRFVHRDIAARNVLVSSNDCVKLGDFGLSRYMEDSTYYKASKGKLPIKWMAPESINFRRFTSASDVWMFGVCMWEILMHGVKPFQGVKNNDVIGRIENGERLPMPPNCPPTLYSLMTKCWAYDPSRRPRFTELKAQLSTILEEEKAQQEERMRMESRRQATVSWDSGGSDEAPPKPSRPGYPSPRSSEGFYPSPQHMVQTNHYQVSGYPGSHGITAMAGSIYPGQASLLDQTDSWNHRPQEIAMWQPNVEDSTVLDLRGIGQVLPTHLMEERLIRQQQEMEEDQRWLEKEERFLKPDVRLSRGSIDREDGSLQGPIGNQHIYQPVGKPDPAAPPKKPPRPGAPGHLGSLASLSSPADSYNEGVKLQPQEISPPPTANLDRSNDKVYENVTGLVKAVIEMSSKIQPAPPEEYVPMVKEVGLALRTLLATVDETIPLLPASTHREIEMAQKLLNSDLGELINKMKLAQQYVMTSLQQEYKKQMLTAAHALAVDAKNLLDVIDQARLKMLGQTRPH
compound,measurement,setting,value
NC(=O)c1ccc2[nH]c(-c3ccc(Oc4ccc(Cl)cc4)cc3)nc2c1,residual activity,[1],94%
same,residual activity,[2],110%
same,residual activity,[3],128%
same,residual activity,[4],102% (inactive)
same,residual activity,[5],94%
same,residual activity,[6],89%
same,residual activity,[7],93%
same,residual activity,[8],106%
same,residual activity,[9],126%
same,residual activity,[10],91%
